The list is not random: actives were taken first. Their share in the collection is about 3%.
EWS-Fli inh: inhibitors of EWS/Fli oncoprotein transcriptional activity; A673 NR0B1-luciferase reporter, viability-normalised; inhibition, % at 12.6 µM; 350,000 compounds, 0.67% hits;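 active = mean inhibition of at least 50% after viability correction, with every replicate also passing that limit; inconclusive = mean reaches 50% but only one of two replicates passes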;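 also: firefly luciferase signal divided by Alamar Blue viability fluorescence both relative to DMSO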
Shn3 inh set2: inhibitors of Schnurri-3 3'UTR reporter in osteoblasts | Clone20 osteoblast Shn3 3'UTR firefly luciferase, 24 h | inhibition, % at 12.5 µM | 360,000 compounds, 0.52% hits | AID 588674;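 active = mean inhibition of at least 75% with every replicate also reaching 75%; inconclusive = mean inhibition at least 75% but some replicate below; inactive = mean inhibition below 75%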;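 also: 0% = median of neutral control wells and 100% = pilot-screen positive control compound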
PAX8 reporter: inhibitors of PAX8 transcriptional activity in RMG-I cells | RMG-I TPO-luciferase reporter, SteadyGlo, 24 h | 360,000 compounds, 1.2% hits | inhibition, % at 12.6 µM;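 active = mean replicate inhibition at least 60% with every replicate also reaching 60%; inconclusive = only one of the two criteria is met; inactive = mean below 60% and not all replicates reaching 60%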;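 also: luciferase light reporting Pax8 driven TPO promoter activity; plate controls were median of neutral control wells for no effect and mitoxantrone controls for full effect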
MITF TRPM1 inh: inhibitors of MITF-driven TRPM1 promoter in melanoma cells; SK-MEL-5 TRPM1 promoter luciferase, 24 h; inhibition, % at 12.5 µM; 330,000 compounds, 0.83% hits;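 active = mean inhibition across replicates of 60% or more, whatever share of single replicates reaches that level; inconclusive = some that reach 60%, reason not given; inactive = mean inhibition across replicates below 60%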
ABHD5-PLIN5 inh: blocks binding of human ABHD5 to perilipin-5; Q00G26+Q8WTS1; Split G. princeps luciferase complementation, luminescence, 4 h; inhibition, % at 4 µM; 360,000 compounds, 0.78% hits;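 active = inhibition above the mean inhibition across every tested compound plus 3 SD, cut at about 22% in these data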;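 also: 0% = DMSO only wells and the 100% control is not disclosed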
Target sequence (Q00G26 whole entry, looked up): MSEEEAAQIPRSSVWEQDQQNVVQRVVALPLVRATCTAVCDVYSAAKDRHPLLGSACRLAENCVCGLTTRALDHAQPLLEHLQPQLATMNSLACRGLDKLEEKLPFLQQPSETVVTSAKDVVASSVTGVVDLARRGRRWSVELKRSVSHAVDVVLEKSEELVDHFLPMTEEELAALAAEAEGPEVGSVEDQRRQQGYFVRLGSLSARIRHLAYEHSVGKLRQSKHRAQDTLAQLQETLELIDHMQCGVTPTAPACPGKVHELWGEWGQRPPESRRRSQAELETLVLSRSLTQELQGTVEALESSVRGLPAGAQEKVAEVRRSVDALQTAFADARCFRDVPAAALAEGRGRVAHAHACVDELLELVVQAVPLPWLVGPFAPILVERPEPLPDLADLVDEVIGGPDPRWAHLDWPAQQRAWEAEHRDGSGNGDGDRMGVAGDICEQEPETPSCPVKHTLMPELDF
Target sequence (Q8WTS1 whole entry, looked up): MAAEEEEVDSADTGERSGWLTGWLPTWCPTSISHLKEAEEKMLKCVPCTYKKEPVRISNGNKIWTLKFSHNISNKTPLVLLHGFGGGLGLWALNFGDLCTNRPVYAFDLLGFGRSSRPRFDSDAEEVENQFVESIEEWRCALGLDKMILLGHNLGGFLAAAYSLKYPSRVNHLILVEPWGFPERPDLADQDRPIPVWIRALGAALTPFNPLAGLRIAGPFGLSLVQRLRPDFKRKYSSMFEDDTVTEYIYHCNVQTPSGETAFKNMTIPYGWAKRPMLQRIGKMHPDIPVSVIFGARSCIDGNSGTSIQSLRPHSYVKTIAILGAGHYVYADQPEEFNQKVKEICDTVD
Peg3 prom inh: inhibitors of Peg3 promoter; HeLa PEG-Prom luciferase reporter, luminescence, overnight; inhibition, % at 20 µM; 360,000 compounds, 1.7% hits; AID 588405;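 active = inhibition of at least 50% at 20 µM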
Starred values were filed as active, the others as inactive; ? = inconclusive; / = not tested or not shown.

SMILES	EWS-Fli inh	Shn3 inh set2	PAX8 reporter	MITF TRPM1 inh	ABHD5-PLIN5 inh	Peg3 prom inh
NC(Cc1ccc(Cl)cc1)c1csc(Nc2ccc(C(F)(F)F)cn2)n1 (stereo not given)	16	20	-4	/	-5	101*
Cc1cc(C)c2nc(NNC(=O)c3ccc(S(=O)(=O)N4CCc5ccccc5C4)cc3)sc2c1	7	93*	62*	78*	30*	75*
C[C@H](CO)N1C[C@H](C)[C@@H](CN(C)C(=O)NC2CCCCC2)Oc2ccc(NS(=O)(=O)c3cccs3)cc2CC1=O	-7	/	/	/	/	/
CCCNC(=O)Nc1ccc2c(c1)C(=O)N(C)C[C@@H](OC)[C@@H](C)CN(CCC)[C@H](C)CO2	2	/	15	/	/	/
COc1ccc(-n2nc3c(N4CCC(C(=O)NCCc5ccccc5C)CC4)nnc(C)c3c2C)cc1	/	78	/	89*	4	103*
COc1cccc(/C=N/Nc2ncnc(Cl)c2N)c1O	5	72	/	46	5	85*
CC(=O)N1C[C@@H]2[C@H](c3ccccc31)[C@@H](CO)N2C(=O)c1ccc(F)cc1	2	/	-9	/	/	/
COc1cccc(C=C2Cc3ccccc3C2=O)c1	-100	1	-34	/	23*	-123
COc1ccc(NC(=S)N(CCCN2CCOCC2)Cc2cn(C)c3ccccc23)cc1	3	16	-8	-5	-2	-2
COc1ccc(S(=O)(=O)Nc2ccc3c(c2)CC(=O)N([C@H](C)CO)C[C@H](C)[C@@H](CN(C)Cc2ccc(Oc4ccccc4)cc2)O3)cc1	28	/	68*	/	/	/
C[C@@H]1CCCCO[C@H](CN(C)Cc2ccc(C(F)(F)F)cc2)[C@@H](C)CN([C@H](C)CO)C(=O)c2cc(NC(=O)Cc3ccccc3)ccc2O1	-25	/	-8	/	/	/
Nc1nc2ccccc2n1/N=C/c1ccc([N+](=O)[O-])s1	/	29	52	66*	1	26
O=C(C[C@H]1C=C[C@H](NS(=O)(=O)c2ccc(F)cc2)[C@H](CO)O1)NCCc1ccncc1	3	/	-3	/	/	/
COc1ccc(CN(C)C[C@H]2OCCCC[C@@H](C)Oc3ccc(NC(=O)Nc4ccc(C(F)(F)F)cc4)cc3C(=O)N([C@H](C)CO)C[C@@H]2C)cc1	-1	/	2	/	/	/
O=[N+]([O-])c1ccc(Sc2ncccn2)c([N+](=O)[O-])c1	-12	-11	19	35	-1	11
COc1ccc(-c2nnc(NC(=O)c3ccc(S(=O)(=O)N4CCCc5ccccc54)cc3)o2)cc1	/	40	/	30	-2	53*
Brc1csc(/C=N/Nc2nc3ccccc3s2)c1	/	-54	/	-76	-6	-274
Cc1cc2oc(=O)cc(Cn3ncc(Cl)c(Cl)c3=O)c2cc1Cl	/	97*	/	83*	4	106*
O=C(CNC(=S)N(Cc1ccccc1F)C1CCCCC1)NCC1CCCO1 (stereo not given)	-5	3	65*	-8	0	25
CCN(CC)CCCN(C(=O)c1ccco1)c1nc(-c2ccc(C)cc2)cs1	6	-49	2	0	14	57*
Oc1ccc(C[C@H]2CNC(=S)N2CC2CCCN2C[C@H](Cc2ccc(O)cc2)N2C[C@H](Cc3ccccc3)N(CC3CCCCC3)C2=S)cc1 (stereo not given in full)	11	79	87*	35	3	92*
COc1ccc2ccccc2c1/C=N/NC(=O)c1ccc(C)nc1	-11	-8	1	-1	-2	-3
O=C(COc1ccc(/C=C\[N+](=O)[O-])cc1)N1CCOCC1	-7	0	-16	4	20	5
C[C@@H]1CN([C@@H](C)CO)C(=O)Cc2cc(NS(=O)(=O)c3cccs3)ccc2O[C@H]1CN(C)Cc1ccc(C(F)(F)F)cc1	33	/	91*	/	/	/
C[C@H](CO)N1C[C@H](C)[C@@H](CN(C)C(=O)Nc2cccc3ccccc23)OCCCC[C@H](C)Oc2ccc(NC(=O)Nc3ccc4c(c3)OCO4)cc2C1=O	-7	/	2	/	/	/
SMILES	EWS-Fli inh	Shn3 inh set2	PAX8 reporter	MITF TRPM1 inh	ABHD5-PLIN5 inh	Peg3 prom inh
COc1cc(/C=N/N=C(N)N)ccc1OCc1ccccc1Cl	1	76	-8	-1	10	102*
Cc1nc(SCCC(=O)O)c2cc(-c3ccccc3)sc2n1	63*	-3	-4	51	-3	1
CCCCCCCCCCCCC/C=C/[C@@H](O)[C@@H](N)CO	-9	-29	2	9	2	55*
Cc1ccccc1NC(=O)CSc1nc2ccccc2c(=O)n1C	14	87*	17	21	1	13
CN(C)S(=O)(=O)c1cccc(NC(=O)CNc2cccc(S(=O)(=O)N3CCCCC3)c2)c1	29	54	32	/	-3	12
Cc1cc(OC(=O)N2CCOCC2)cc(C)c1Cl	/	-17	-1	6	-1	-18
C[C@@H]1CN([C@@H](C)CO)C(=O)c2cc(C#C[C@@H](C)O)cnc2O[C@H]1CN(C)Cc1ccccn1	-13	/	/	/	/	/
COc1ccccc1C#Cc1ccc([C@H]2[C@H]3CN(C(=O)C4CC4)CCCCN3[C@H]2CO)cc1	2	/	11	/	/	/
C[C@H](CO)N1C[C@H](C)[C@H](CN(C)Cc2ccc(C(F)(F)F)cc2)Oc2ccc(NC(=O)c3ccncc3)cc2C1=O	-1	/	-2	/	/	/
OC[C@@H]1[C@@H](c2ccccc2)C2(CN(CCC(F)(F)F)C2)N1Cc1nccs1	-2	/	/	/	/	/
CN(C)CC#Cc1ccc([C@@H]2[C@@H](CO)N3CCCCN(S(=O)(=O)c4ccccc4F)C[C@@H]23)cc1	-7	/	-5	/	/	/

High-throughput results deposited in PubChem by several laboratories.
